Test systems include SR leukemia; OVCAR-8 ovarian; OVCAR-5 ovarian; OVCAR-4 ovarian; SK-OV-3 ovarian; OVCAR-3 ovarian; NCI/ADR-RES ovarian; IGROV1 ovarian; HS 578T breast; RPMI-8226 leukemia.
Holding throughout (experiment): NCI-60 one-dose screen, 48 h (100 = growth as untreated, 0 = no growth, -100 = all killed)
Common to all, as to conditions: 10 µM unless noted

About 83,000 compounds went through this panel and 20% of them were active in at least one assay; those are over-represented in the sample as a whole.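 48-hour exposure, single concentration, 96-well plates; percent growth endpoint where 0 means no net growth. Active: below 10.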 A number with no mark means an inactive call. Calls of active or inactive are those of the source.

Consider `c1ccc(Cn2nc3c(c2-c2ccccc2)-c2oncc2CC3)cc1`, for which the growth with SR leukemia was 72.4%; in the assay with OVCAR-8 ovarian, 86.8%; with OVCAR-5 ovarian, 107%; with OVCAR-4 ovarian it was 87.5%; with SK-OV-3 ovarian, 115%; in the assay with OVCAR-3 ovarian, 106%. The growth with NCI/ADR-RES ovarian is 84.1%.

Consider `COc1ccc(Cn2nc3c(c2-c2cc(OC)c(OC)c(OC)c2)-c2oncc2CC3)cc1`, for which the growth is 25.5% in the assay on SR leukemia; 107% in the assay on OVCAR-8 ovarian; 88% in the assay with OVCAR-5 ovarian; 86.8% with OVCAR-4 ovarian; 94.7% in the assay on SK-OV-3 ovarian; 81.8% with IGROV1 ovarian. Further, the growth is 98% in the assay on OVCAR-3 ovarian, 116% with HS 578T breast and 65.9% in the assay on NCI/ADR-RES ovarian.

With `CCOC(=O)c1cnc2c(cnn2CC)c1NN=C(C)C`, the growth is 65.9% with SR leukemia; 98.9% with OVCAR-8 ovarian; 80.3% in the assay on OVCAR-5 ovarian; 96.2% in the assay with OVCAR-4 ovarian; 98.5% in the assay on SK-OV-3 ovarian; 9.1% (active) with IGROV1 ovarian. The results for the growth in the assay with OVCAR-3 ovarian, in the assay on HS 578T breast and with NCI/ADR-RES ovarian were 104%, 94.5% and 83.3%, respectively.

For the compound `Nc1cc(N)c2cccnc2c1O`, the growth with RPMI-8226 leukemia was 88%; in the assay on OVCAR-8 ovarian, 68.6%; in the assay on OVCAR-5 ovarian, 96%; in the assay with OVCAR-4 ovarian it was 91.2%; with SK-OV-3 ovarian, 101%; in the assay on IGROV1 ovarian, 66.7%. Also, the values for the growth in the assay with OVCAR-3 ovarian, in the assay with HS 578T breast and with NCI/ADR-RES ovarian were 89%, 63.6% and 71.7%, respectively.

With `CC(C)(C)OC(=O)N1CCN(c2ccc(N)cc2)C(=O)C1`, the growth in the assay on SR leukemia is 81.2%; with OVCAR-8 ovarian it was 107%; with OVCAR-5 ovarian it was 112%; in the assay with OVCAR-4 ovarian, 108%; with SK-OV-3 ovarian it was 109%; in the assay on IGROV1 ovarian it was 112%. The growth in the assay on OVCAR-3 ovarian is 117%; in the assay on HS 578T breast, 105%; in the assay with NCI/ADR-RES ovarian, 102%.

In the case of `Cc1n[nH]c(C)c1-c1c(C)n[nH]c1C`, the growth is -6.74% (active) with SR leukemia; 12.4% in the assay with OVCAR-8 ovarian; 2.14% (active) in the assay on OVCAR-5 ovarian; -17.5% (active) in the assay with OVCAR-4 ovarian; 46.8% in the assay with SK-OV-3 ovarian; 5.52% (active) in the assay on IGROV1 ovarian. The growth is -53.4% (active) with OVCAR-3 ovarian, -8.48% (active) with HS 578T breast and 9.39% (active) in the assay on NCI/ADR-RES ovarian.

Take `CSc1nnc2c(=O)n(C)c(=O)n(C)c2n1`: the growth was 75.8% with RPMI-8226 leukemia; 106% with OVCAR-8 ovarian; 100% in the assay with OVCAR-5 ovarian; 105% in the assay on OVCAR-4 ovarian; 103% in the assay on SK-OV-3 ovarian; 101% in the assay with IGROV1 ovarian. The growth with OVCAR-3 ovarian was 144%; in the assay on HS 578T breast, 86.6%; with NCI/ADR-RES ovarian, 101%.

With `COc1cc2nc(-c3ccc(C#N)cc3)[nH]c(=O)c2cc1OC`, the growth with RPMI-8226 leukemia was 135%; in the assay with OVCAR-8 ovarian it was 102%; with OVCAR-5 ovarian, 102%; with OVCAR-4 ovarian, 113%; in the assay on SK-OV-3 ovarian, 112%; in the assay on IGROV1 ovarian it was 113%. Further, the figures for the growth in the assay with OVCAR-3 ovarian, in the assay on HS 578T breast and in the assay with NCI/ADR-RES ovarian were 109%, 106% and 98.7%, respectively.

In the case of `O=C(O)C(/C=C/c1ccco1)=N\Nc1nc(-c2ccc(Cl)cc2)cs1`, the growth was 41.5% in the assay with SR leukemia; 36.6% in the assay on OVCAR-8 ovarian; 98.9% in the assay with OVCAR-5 ovarian; 43.1% in the assay with OVCAR-4 ovarian; 70.9% in the assay on SK-OV-3 ovarian; -10% (active) with IGROV1 ovarian. Also, the growth in the assay with OVCAR-3 ovarian is -4.27% (active); with HS 578T breast, 77.3%; in the assay with NCI/ADR-RES ovarian, 12.5%.

As to `COc1ccc(Cn2nc(-c3cc(OC)c(OC)c(OC)c3)c3c2CCc2cnoc2-3)cc1OC`, the growth in the assay with SR leukemia is 1.81% (active); in the assay with OVCAR-8 ovarian, 79%; in the assay with OVCAR-5 ovarian, 89.9%; in the assay with SK-OV-3 ovarian it was 47%; in the assay with IGROV1 ovarian, 63.4%; with OVCAR-3 ovarian, 39.7%. Also, the values for the growth with HS 578T breast and with NCI/ADR-RES ovarian were 72.5% and 26.1%, respectively.

In the case of `O=C1/C(=C\c2cn(Cc3ccccc3)c3ccc(Br)cc23)c2ccccc2N1c1c(Cl)cccc1Cl`, the growth is 104% in the assay on RPMI-8226 leukemia; 98% in the assay with OVCAR-8 ovarian; 99% in the assay with OVCAR-5 ovarian; 91.9% in the assay with OVCAR-4 ovarian; 101% in the assay with SK-OV-3 ovarian; 105% in the assay with IGROV1 ovarian. Besides, the growth is 119% in the assay on OVCAR-3 ovarian, 110% in the assay with HS 578T breast and 98.4% with NCI/ADR-RES ovarian.

In the case of `O=C(Nc1cccc(Cl)c1)c1cc(Cl)ccc1O`, the growth with SR leukemia was 12.3%; in the assay on RPMI-8226 leukemia, -20.9% (active); in the assay on OVCAR-8 ovarian, 9.51% (active); with OVCAR-5 ovarian, 12.3%; in the assay on IGROV1 ovarian, 17.5%; in the assay on OVCAR-3 ovarian, 13.5%. Moreover, the growth was -7.76% (active) in the assay on HS 578T breast and 2.78% (active) with NCI/ADR-RES ovarian.

With `CC(=O)c1c(-c2ccc(OC(F)(F)F)cc2)nc2ccccn12`, the growth is 116% with SR leukemia; 101% with RPMI-8226 leukemia; 83.1% in the assay on OVCAR-5 ovarian; 97.6% in the assay on SK-OV-3 ovarian; 88.8% in the assay with IGROV1 ovarian; 101% in the assay on OVCAR-3 ovarian. For the same compound, the growth is 102% with HS 578T breast and 95.9% with NCI/ADR-RES ovarian.

For `c1ccc(-c2nnc(Nc3ccc4c(c3)OCCO4)o2)c(NCc2ccncc2)c1`, the growth in the assay on SR leukemia is 10.9%; in the assay with OVCAR-8 ovarian, 20.2%; in the assay on OVCAR-5 ovarian it was 32.2%; in the assay on OVCAR-4 ovarian it was 35.5%; in the assay on SK-OV-3 ovarian it was -2.96% (active); in the assay on IGROV1 ovarian, 28.5%. The growth with OVCAR-3 ovarian is -36.9% (active); in the assay with HS 578T breast, 64.4%; with NCI/ADR-RES ovarian, 4.75% (active).

In the case of `NC(=O)c1cccc(-n2ccc3cc(NC(=O)Nc4cc(C(F)(F)F)cc(C(F)(F)F)c4)ccc32)n1`, the growth is 44.3% with SR leukemia; 37.2% in the assay with OVCAR-8 ovarian; 72.4% with OVCAR-5 ovarian; 44% in the assay on OVCAR-4 ovarian; 73.7% with SK-OV-3 ovarian; 29.8% in the assay with IGROV1 ovarian. In addition, the values for the growth in the assay on OVCAR-3 ovarian, in the assay with HS 578T breast and in the assay on NCI/ADR-RES ovarian were 39.1%, 38.6% and 41.8%, respectively.

Values taken from PubChem BioAssay (NCI).
